# From PubChem BioAssay AID1159524 (National Center for Advancing Translational Sciences (NCATS), 2015)
# In all, about 410,000 compounds went through this assay and about 5,100 (1.2%) were called active. Not shown: some 8% with an inconclusive outcome. Calls follow the shape of the full dose curve; tested in HEK293T cells. The sample as a whole holds a higher share of actives than the screen did.
# Assay: High Throughput Screening for Foot and Mouth Disease Virus Antivirals; also: read-out not given here; nearly all actives have a fitted effect of over 45% in size
# Settings: FMDV antiviral cell-based qHTS; series mostly up to 57.9 µM; activity change, negative = inhibition: at the top concentration
# % is scaled to controls: 0 for no effect and ±100 for the full control effect; potency is read from the fitted curve at half-maximal effect.
Compound,"activity change, negative = inhibition",Potency
O=C(Cc1ccccc1)Nc1sc2c(c1C(=O)Nc1ccc(Br)cc1)CCC2,-16.6% (inactive),–
CCc1ccccc1N1CC(c2nc3ccccc3n2CCCCOc2ccccc2)CC1=O (stereo unspecified),0% (inactive),–
FC(F)(F)c1ccccc1-c1nc(-n2ccnc2)c2ccccc2n1,-7.33% (inactive),–
Cc1cc(C(=O)CSc2nc(N)cc(=O)[nH]2)c(C)n1CCc1ccc(Cl)cc1,–,22.4 µM (active)
CN1/C(=C\C=C2\N=C(c3ccc(F)cc3)OC2=O)C(C)(C)c2ccccc21,-28.5% (inactive),–
COc1ccc(-n2c(=O)c(-c3cn(C)c4ccccc34)nc3cnc(OC)nc32)cc1,-6.96% (inactive),–
COc1ccc(NC(=O)N2CC3(CCN(C(=O)c4cccn4C)CC3)C2)cc1,-0.131% (inactive),–
CCc1ccc(NC(=O)CN2C(=O)C(c3ccccc3)=NC23CCCCCC3)cc1,-15.1% (inactive),–
Cc1cccc(-n2ncc(C(=O)N3CCC(C)CC3)c2C2CCN(C(=O)OC(C)(C)C)CC2)c1,-4.72% (inactive),–
Cc1cnc(C(=O)N2CCOc3ccc(CN4CCCC(C(=O)c5cccnc5)C4)cc3C2)[nH]1 (stereo unspecified),-28.1% (inactive),–
CC1CCN(S(=O)(=O)c2ccc3c(c2)n(C)c(=O)n3C)CC1,-2.39% (inactive),–
Cn1c(=O)c2c(nc(NCCc3ccccc3)n2Cc2ccccc2Br)n(C)c1=O,8.48% (inactive),–
CCOC(=O)c1c(-c2ccc(OC)cc2)oc2ccc(OCc3ccc(C(=O)OC)cc3)cc12,-24.4% (inactive),–
CN1CCC2(CC1)CCN(S(=O)(=O)c1ccccc1)CC2,-4.56% (inactive),–
NC1=CC(=O)C(=O)c2cccnc21,–,39.8 µM (active)
Cn1c(=O)[nH]c(=O)c2c1nc(Br)n2CCCCSc1nc2ccccc2o1,–,35.5 µM (active)

Compound,"activity change, negative = inhibition",Potency
CCOC(=O)c1ccc(NC(=O)CC2C(=O)N(c3cccc(OC)c3)C(=O)N2C2CCCCC2)cc1 (stereo unspecified),-24.8% (inactive),–
COc1ccc(C23NCCN2C(=O)c2ccccc23)cc1 (stereo unspecified),-17.3% (inactive),–
CCOC(=O)[C@]12Cc3cc(OC)ccc3[C@H]1N(C(C)C)C(=O)c1ccccc12,–,31.6 µM (active)
COc1cccc(CNC(=O)Cn2c(=O)c3cccn3c3ccc(F)cc32)c1OC,-21.5% (inactive),–
COc1cccc(CNC(=O)Cc2csc3nc(-c4ccccc4)cn23)c1,4.55% (inactive),–
COCCNc1ncnc2ccc(-c3cccnc3)cc12,-22.4% (inactive),–
CCC(Oc1ccccc1)C(=O)OCC(=O)Nc1c(C)nn(-c2ccccc2)c1C (stereo unspecified),-16.5% (inactive),–
Cc1ccc(-c2csc(NC3OC(=O)c4ccccc43)n2)cc1 (stereo unspecified),–,20 µM (active)
CC(=O)Nc1cccc(/C(C)=N/NC(=O)c2c(-c3ccccc3Cl)noc2C)c1,–,25.1 µM (active)
CS(=O)(=O)Nc1cccc(-c2cncnc2Nc2ccccc2)c1,-6.46% (inactive),–
COc1ccc(C)cc1NC(=O)CCc1c(C)nn(-c2ccc(N3CCOCC3)nn2)c1C,13.7% (inactive),–
CCOc1ccccc1NC(=O)CSc1ncc(S(=O)(=O)c2ccc(C(C)(C)C)cc2)c(=O)[nH]1,-2.88% (inactive),–
Cc1c(NC(=O)C(C)(C)C)cccc1-c1nc2ccccc2s1,-7.55% (inactive),–
Cc1ccn(CCC(=O)N2c3ccccc3CC2C)n1 (stereo unspecified),-5.82% (inactive),–
NS(=O)(=O)c1ccc(CCNC(=O)CN2C(=O)c3ccccc3S2(=O)=O)cc1,-6.48% (inactive),–
